This is an account of results in PubChem BioAssay (EPA / NIEHS).

Common to all, as to settings: mRNA level, 48 h; actives raise or lower the signal
Read-out in experiment [1]: Nuclear factor NF-kappa-B p105 subunit (Homo sapiens) (UniProt P19838)
Kind of experiment: LTEA_HepaRG_NFKB1: Life Technologies and Expression Analysis (LTEA) Assay for Nuclear Factor Kappa B Subunit 1 (NFKB1) using HepaRG (AID 2283521). The essentials: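 Differentiated human HepaRG cells in serum-free induction medium with 0.5% DMSO were exposed for 48 h to eight half-log concentrations, top 100 uM, in duplicate. NFKB1 mRNA measured by Fluidigm TaqMan qRT-PCR, normalised to ACTB, GAPDH and POLR2A; bidirectional fit versus DMSO.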

Read-out in experiment [2]: Protein phosphatase 2A (PPP2R4), PTPA (gene 5524)
Kind of experiment: LTEA_HepaRG_PPP2R4: Life Technologies and Expression Analysis (LTEA) Assay for Protein phosphatase 2A (PPP2R4) using HepaRG (AID 2283522). The essentials: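 Using HepaRG cultures maintained in 0.5% DMSO, chemicals are tested 48 h at up to 100 uM in duplicate. Induction or suppression of PPP2R4 mRNA, measured by qRT-PCR, is fitted bidirectionally against the vehicle baseline.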

Read-out in experiment [3]: Phosphatase and tensin (PTEN), PTEN (gene 5728)
Kind of experiment: LTEA_HepaRG_PTEN: Life Technologies and Expression Analysis (LTEA) Assay for Phosphatase and tensin (PTEN) using HepaRG (AID 2283523). The essentials: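 Read-out: TaqMan qRT-PCR of PTEN transcript, normalized to three housekeeping genes, fitted in both directions against 0.5% DMSO. Differentiated human HepaRG cultures received chemicals for 48 h, eight-point half-log series topping at 100 uM.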

Read-out in experiment [4]: solute carrier (SLC22A1), SLC22A1 (gene 6580)
Kind of experiment: LTEA_HepaRG_SLC22A1: Life Technologies and Expression Analysis (LTEA) Assay for solute carrier (SLC22A1) using HepaRG (AID 2283524). The essentials: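 Transcript level of SLC22A1 quantified by qRT-PCR (normalized to three housekeeping genes) after 48 h chemical exposure of HepaRG cells, eight concentrations up to 100 µM, half-log steps, 0.5% DMSO vehicle. Gain or loss relative to DMSO fitted bidirectionally.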

Read-out in experiment [5]: Pyruvate Dehydrogenase Kinase 4 (PDK4), PDK4 (gene 5166)
The experiment is described as follows: LTEA_HepaRG_PDK4: Life Technologies and Expression Analysis (LTEA) Assay for Pyruvate Dehydrogenase Kinase 4 (PDK4) using HepaRG (AID 2283525). The essentials:
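Readout is qRT-PCR of PDK4 transcript, normalized to three housekeeping genes, with bidirectional fitting against 0.5% DMSO vehicle. Differentiated HepaRG cells were treated 48 h in serum-free induction medium, duplicate wells, eight-point half-log series topping at 100 uM.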

Read-out in experiment [6]: NAD(P)H dehydrogenase [quinone] 1 (NQO1), NQO1 (gene 1728)
The experiment is described as follows: LTEA_HepaRG_NQO1: Life Technologies and Expression Analysis (LTEA) Assay for NAD(P)H dehydrogenase [quinone] 1 (NQO1) using HepaRG (AID 2283526). The essentials: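 In this assay, gene expression is read by qRT-PCR after 48 h exposure of HepaRG cells to eight concentrations (max 100 uM, half-log) in 0.5% DMSO. Each chemical runs in duplicate, and activity is scored relative to vehicle.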

Read-out in experiment [7]: Nuclear factor erythroid 2-related factor 2 (Homo sapiens) (UniProt Q16236)
Kind of experiment: LTEA_HepaRG_NFE2L2: Life Technologies and Expression Analysis (LTEA) Assay for Nuclear factor erythroid 2-related factor 2 (NFE2L2) Transcription Factor using HepaRG (AID 2283527).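 Further: TaqMan qRT-PCR transcript level normalised to ACTB GAPDH and POLR2A housekeeping genes.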 The essentials: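 NFE2L2 transcript level was read by qRT-PCR (housekeeping ACTB/GAPDH/POLR2A normalisation) after 48 h chemical treatment of HepaRG in serum-free induction medium. Duplicate 8-point half-log curves, top 100 uM, 0.5% DMSO vehicle; up- or down-regulation fitted against vehicle.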

Read-out in experiment [8]: succinate dehydrogenase complex iron sulfur subunit B (SDHB), SDHB (gene 6390)
The experiment is described as follows: LTEA_HepaRG_SDHB: Life Technologies and Expression Analysis (LTEA) Assay for succinate dehydrogenase complex iron sulfur subunit B (SDHB) using HepaRG (AID 2283528). The essentials:
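HepaRG cells (~100,000/well, plated 48 h) exposed in duplicate for 48 h in serum-free induction medium to 8-point half-log series from 100 uM in 0.5% DMSO; mRNA by qRT-PCR normalised to ACTB, GAPDH, POLR2A; bidirectional fit versus DMSO.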

Read-out in experiment [9]: Signal transducer and activator of transcription 3 (Homo sapiens) (UniProt P40763)
The experiment is described as follows: LTEA_HepaRG_STAT3: Life Technologies and Expression Analysis (LTEA) Assay for Signal transducer and activator of transcription (STAT3) using HepaRG (AID 2283529). The essentials:
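STAT3 transcript quantified by qRT-PCR against three housekeeping genes (ACTB, GAPDH, POLR2A), fitted both directions relative to DMSO. HepaRG cultures exposed 48 h to eight half-log concentrations, top 100 uM, 0.5% DMSO, serum-free induction medium.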

Read-out in experiment [10]: solute carrier (SLCO1B1), SLCO1B1 (gene 10599)
The experiment is described as follows: LTEA_HepaRG_SLCO1B1: Life Technologies and Expression Analysis (LTEA) Assay for solute carrier (SLCO1B1) using HepaRG (AID 2283530). The essentials:
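SLCO1B1 transcript levels were quantified by TaqMan qRT-PCR using three housekeeping genes for normalization. This followed 48 h chemical exposure (100 uM top, half-log, 8 points, 0.5% DMSO) of HepaRG liver cells, with gain or loss fitted relative to DMSO.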

Read-out in experiment [11]: sulfotransferase 2A1 (SULT2A1), SULT2A1 (gene 6822)
Kind of experiment: LTEA_HepaRG_SULT2A1: Life Technologies and Expression Analysis (LTEA) Assay for sulfotransferase 2A1 (SULT2A1) using HepaRG (AID 2283531). The essentials: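 Expression change of SULT2A1, by qRT-PCR with three housekeeping-gene normalization, was scored bidirectionally versus DMSO. Cells: differentiated HepaRG, dosed in duplicate for 48 h across 8 points, highest 100 µM, half-log dilution, 0.5% DMSO.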

Read-out in experiment [12]: Transforming Growth Factor (TGFA), TGFA (gene 7039)
Kind of experiment: LTEA_HepaRG_TGFA: Life Technologies and Expression Analysis (LTEA) Assay for Transforming Growth Factor (TGFA) using HepaRG (AID 2283532). The essentials:
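TGFA transcript quantified by qRT-PCR (Fluidigm arrays) against three housekeeping genes, after 48 hours chemical treatment of HepaRG cells. Top concentration 100 uM with half-log dilutions, 8 points, duplicates, 0.5% DMSO.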

Read-out in experiment [13]: Transforming Growth Factor (TGFB1), TGFB1 (gene 7040)
The experiment is described as follows: LTEA_HepaRG_TGFB1: Life Technologies and Expression Analysis (LTEA) Assay for Transforming Growth Factor (TGFB1) Transporter using HepaRG (AID 2283533). The essentials:
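TGFB1 transcript measured by qRT-PCR with normalisation to three housekeeping genes (ACTB, GAPDH, POLR2A); human HepaRG line treated in duplicate for 48 hr with an 8-point series topping at 100 uM, 0.5% DMSO vehicle, bidirectionally fitted.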

Read-out in the next experiment: TIMP1, TIMP1 (gene 7076)
Kind of experiment: LTEA_HepaRG_TIMP1: Life Technologies and Expression Analysis (LTEA) Assay for TIMP1 using HepaRG (AID 2283534). The essentials:
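Bidirectional change in TIMP1 transcript versus 0.5% DMSO, measured by TaqMan qRT-PCR with three housekeeping genes for normalization. HepaRG human liver cells dosed 48 h in duplicate, top concentration 100 uM with half-log dilutions.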

Read-out in experiment [14]: Tumor necrosis factor receptor 1 (TNFRSF1A), TNFRSF1A (gene 7132)
Kind of experiment: LTEA_HepaRG_TNFRSF1A: Life Technologies and Expression Analysis (LTEA) Assay for Tumor necrosis factor receptor 1 (TNFRSF1A) using HepaRG (AID 2283535). The essentials: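 mRNA measured by qRT-PCR (TaqMan, Fluidigm arrays) against ACTB/GAPDH/POLR2A housekeepers after 48 h chemical exposure of HepaRG cells. Top concentration 100 uM, half-log 8-point series, duplicates; vehicle 0.5% DMSO, both fit directions.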

Read-out in experiment [15]: Thyroid Hormone Responsive (THRSP), THRSP (gene 7069)
The experiment is described as follows: LTEA_HepaRG_THRSP: Life Technologies and Expression Analysis (LTEA) Assay for Thyroid Hormone Responsive (THRSP) using HepaRG (AID 2283536). The essentials: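 THRSP transcript quantified by Fluidigm qRT-PCR against three housekeeping genes after 48 h chemical exposure of HepaRG cells in serum-free induction medium; eight-point half-log series, top 100 uM, 0.5% DMSO vehicle, duplicate wells.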

Read-out in experiment [16]: Cellular tumor antigen p53 (Homo sapiens) (UniProt P04637)
Kind of experiment: LTEA_HepaRG_TP53: Life Technologies and Expression Analysis (LTEA) Assay for Tumor Protein P53 (TP53) using HepaRG (AID 2283537). The essentials:
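Differentiated HepaRG cells in serum-free induction medium exposed 48 h in duplicate to 8 half-log concentrations, top 100 uM, 0.5% DMSO. TP53 mRNA by TaqMan qRT-PCR (Fluidigm), normalized to ACTB, GAPDH, POLR2A; fitted bidirectionally versus DMSO.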

Read-out in experiment [17]: UDP glucuronosyltransferase (UGT1A1), UGT1A1 (gene 54658)
Kind of experiment: LTEA_HepaRG_UGT1A1: Life Technologies and Expression Analysis (LTEA) Assay for UDP glucuronosyltransferase (UGT1A1) using HepaRG (AID 2283538). The essentials: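 mRNA induction or loss of UGT1A1, by TaqMan qRT-PCR, in duplicate HepaRG wells after 48 h exposure to half-log dilutions topping at 100 uM; DMSO (0.5%) served as baseline.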

Read-out in experiment [18]: UDP glucuronosyltransferase (UGT1A6), UGT1A6 (gene 54578)
The experiment is described as follows: LTEA_HepaRG_UGT1A6: Life Technologies and Expression Analysis (LTEA) Assay for UDP glucuronosyltransferase (UGT1A6) using HepaRG (AID 2283539). The essentials: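 Expression was quantified by TaqMan qRT-PCR on Fluidigm arrays with ACTB/GAPDH/POLR2A normalization and bidirectional fitting against 0.5% DMSO. HepaRG cells (~100,000/well) were treated in duplicate for 48 h at eight half-log concentrations up to 100 uM in serum-free induction medium.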

Read-out in experiment [19]: X-box binding protein 1 (XBP1), XBP1 (gene 7494)
The experiment is described as follows: LTEA_HepaRG_XBP1: Life Technologies and Expression Analysis (LTEA) Assay for X-box binding protein 1 (XBP1) using HepaRG (AID 2283540). The essentials:
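XBP1 transcript by qRT-PCR (housekeeping-normalized: ACTB, GAPDH, POLR2A) after 48 h chemical treatment of HepaRG cells, 8-point half-log series topping at 100 uM, vehicle 0.5% DMSO. Gain and loss of signal fitted relative to DMSO.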

Molecules are shown by their SMILES. Active and inactive are the calls of the source. How the source made its calls: active means hit-call score of the fitted dose curve at least 0.9, where 1 is the maximum; inactive means score below 0.9.

Sequence of Nuclear factor erythroid 2-related factor 2 (Homo sapiens) (Q16236 whole entry, looked up): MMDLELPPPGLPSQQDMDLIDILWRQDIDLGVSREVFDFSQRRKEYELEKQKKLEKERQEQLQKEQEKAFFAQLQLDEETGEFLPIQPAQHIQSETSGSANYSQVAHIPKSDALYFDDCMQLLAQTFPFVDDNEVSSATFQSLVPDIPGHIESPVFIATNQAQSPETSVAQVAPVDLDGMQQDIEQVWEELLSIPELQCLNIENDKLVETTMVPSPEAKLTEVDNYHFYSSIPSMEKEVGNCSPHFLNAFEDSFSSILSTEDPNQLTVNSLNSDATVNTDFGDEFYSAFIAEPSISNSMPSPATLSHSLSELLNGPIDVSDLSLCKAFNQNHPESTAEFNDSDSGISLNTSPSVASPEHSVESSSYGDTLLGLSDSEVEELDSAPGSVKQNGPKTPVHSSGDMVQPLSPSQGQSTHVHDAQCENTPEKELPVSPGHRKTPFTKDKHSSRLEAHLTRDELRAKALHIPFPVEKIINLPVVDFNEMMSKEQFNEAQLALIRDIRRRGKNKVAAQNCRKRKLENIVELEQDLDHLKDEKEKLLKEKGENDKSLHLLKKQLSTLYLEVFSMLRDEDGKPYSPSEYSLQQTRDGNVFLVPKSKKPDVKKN
Sequence of Cellular tumor antigen p53 (Homo sapiens) (P04637 whole entry, looked up): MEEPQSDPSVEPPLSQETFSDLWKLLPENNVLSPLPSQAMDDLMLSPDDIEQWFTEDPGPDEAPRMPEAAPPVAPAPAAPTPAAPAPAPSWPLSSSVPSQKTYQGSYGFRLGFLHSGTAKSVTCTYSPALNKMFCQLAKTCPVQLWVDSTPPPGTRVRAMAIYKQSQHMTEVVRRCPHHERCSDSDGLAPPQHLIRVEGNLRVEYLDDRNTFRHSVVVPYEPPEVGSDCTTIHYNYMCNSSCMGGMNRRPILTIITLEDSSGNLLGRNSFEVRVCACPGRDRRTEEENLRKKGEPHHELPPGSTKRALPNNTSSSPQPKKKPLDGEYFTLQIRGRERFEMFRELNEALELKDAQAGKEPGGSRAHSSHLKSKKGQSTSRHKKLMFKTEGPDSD
Sequence of Nuclear factor NF-kappa-B p105 subunit (Homo sapiens) (P19838 whole entry, looked up): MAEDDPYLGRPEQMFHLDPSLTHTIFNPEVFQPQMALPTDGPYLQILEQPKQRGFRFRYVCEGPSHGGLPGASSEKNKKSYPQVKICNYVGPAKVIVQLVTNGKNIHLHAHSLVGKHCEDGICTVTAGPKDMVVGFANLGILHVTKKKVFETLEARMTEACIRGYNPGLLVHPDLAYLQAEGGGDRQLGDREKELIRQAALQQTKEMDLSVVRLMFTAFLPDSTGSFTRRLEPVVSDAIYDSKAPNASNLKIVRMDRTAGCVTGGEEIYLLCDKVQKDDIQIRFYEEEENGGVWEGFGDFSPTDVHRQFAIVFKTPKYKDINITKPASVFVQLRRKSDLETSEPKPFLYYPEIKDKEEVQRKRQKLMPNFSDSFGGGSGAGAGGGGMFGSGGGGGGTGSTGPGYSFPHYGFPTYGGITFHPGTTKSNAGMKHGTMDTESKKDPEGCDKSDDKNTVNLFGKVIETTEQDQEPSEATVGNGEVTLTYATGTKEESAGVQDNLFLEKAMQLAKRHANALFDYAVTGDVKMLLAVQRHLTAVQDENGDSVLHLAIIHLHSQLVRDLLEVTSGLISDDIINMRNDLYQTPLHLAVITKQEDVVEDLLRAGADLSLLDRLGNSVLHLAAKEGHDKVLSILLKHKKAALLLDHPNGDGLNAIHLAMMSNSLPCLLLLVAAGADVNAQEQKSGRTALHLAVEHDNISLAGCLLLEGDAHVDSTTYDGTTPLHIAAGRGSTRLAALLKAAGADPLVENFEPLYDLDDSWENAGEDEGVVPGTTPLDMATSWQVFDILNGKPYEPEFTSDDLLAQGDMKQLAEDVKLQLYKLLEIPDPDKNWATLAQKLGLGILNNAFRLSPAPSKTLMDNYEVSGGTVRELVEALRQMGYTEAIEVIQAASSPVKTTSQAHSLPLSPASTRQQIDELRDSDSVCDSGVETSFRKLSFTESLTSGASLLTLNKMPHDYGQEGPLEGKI
Sequence of Signal transducer and activator of transcription 3 (Homo sapiens) (P40763 whole entry, looked up): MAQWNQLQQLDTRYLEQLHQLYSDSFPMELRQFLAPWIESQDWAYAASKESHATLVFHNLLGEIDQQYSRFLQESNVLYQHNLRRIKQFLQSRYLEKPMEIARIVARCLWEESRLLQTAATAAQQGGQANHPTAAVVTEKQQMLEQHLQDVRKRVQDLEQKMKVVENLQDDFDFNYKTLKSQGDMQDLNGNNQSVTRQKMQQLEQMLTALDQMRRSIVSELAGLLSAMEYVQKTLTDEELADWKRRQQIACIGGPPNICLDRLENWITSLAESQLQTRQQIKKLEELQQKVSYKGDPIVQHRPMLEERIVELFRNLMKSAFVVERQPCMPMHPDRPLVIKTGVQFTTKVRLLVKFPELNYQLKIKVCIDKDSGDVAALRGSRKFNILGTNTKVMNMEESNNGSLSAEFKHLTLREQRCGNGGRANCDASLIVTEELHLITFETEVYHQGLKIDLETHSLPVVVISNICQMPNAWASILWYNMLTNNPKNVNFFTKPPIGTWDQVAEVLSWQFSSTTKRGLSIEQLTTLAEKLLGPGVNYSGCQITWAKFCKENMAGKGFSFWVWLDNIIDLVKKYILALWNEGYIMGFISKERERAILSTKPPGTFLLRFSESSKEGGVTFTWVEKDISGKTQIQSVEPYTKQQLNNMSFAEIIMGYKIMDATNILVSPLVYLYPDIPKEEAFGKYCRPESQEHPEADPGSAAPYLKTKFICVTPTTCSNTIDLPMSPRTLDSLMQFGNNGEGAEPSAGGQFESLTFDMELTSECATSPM

Turning to `CCCCCCCCCCCCCCO`, the molecule was classed as inactive in experiment [1], in [2], in [3], in [4], in experiment [5] and in experiment [6]. In addition, the result in experiment [7], in experiment [8], in experiment [9], in experiment [10], in experiment [11] and in experiment [12] was inactive. The outcome in experiment [13] is “inactive”; with TIMP1, TIMP1 (gene 7076), “inactive”; in experiment [14] it was “inactive”; in experiment [15] it was “inactive”; in [16], “inactive”; in experiment [17] it was “inactive”. Moreover, the molecule was called inactive in [18] and in [19].
With `O=C(O)c1cccc(C[C@@H]2COc3ccc(OCc4nc5cc(F)ccc5s4)cc3[C@@H]2O)c1`, the molecule was classed as inactive in [1], in [2], in experiment [3], in [5], in experiment [6] and in [7]. In addition, the outcome in [8] was “inactive”; in [9] it was “inactive”; in experiment [11] it was “inactive”; in [13] it was “inactive”; with TIMP1, TIMP1 (gene 7076), “inactive”; in experiment [14] it was “inactive”. Further, the result in experiment [16], in [17], in experiment [18] and in experiment [19] was inactive. In addition, the AC50 – broadly, the midpoint of the concentration-response curve, whichever way the signal moves – is 93.4 µM (active) in [4] and 92.3 µM (active) in experiment [10].
On to `Cn1cc[nH]c1=S`, for which the molecule was called inactive in experiment [1], in experiment [2], in experiment [3], in experiment [4], in experiment [5] and in [6]. Besides, the molecule was called inactive in experiment [7], in experiment [8], in [9], in [10], in experiment [11] and in experiment [13]. Moreover, the outcome in the experiment with TIMP1, TIMP1 (gene 7076) was “inactive”; in experiment [14] it was “inactive”; in experiment [16], “inactive”; in [17], “inactive”; in experiment [18], “inactive”; in experiment [19], “inactive”.
In the case of `CCCCCCOC(=O)CC(CC(=O)OCCCCCC)(OC(=O)CCC)C(=O)OCCCCCC`, the outcome in experiment [1], in experiment [2], in experiment [3], in experiment [4], in experiment [5] and in [6] was inactive. In addition, the molecule was called inactive in [7], in [8], in [9], in [10], in [11] and in experiment [12]. For the same molecule, the outcome was “inactive” in experiment [13]; “inactive” in the experiment with TIMP1, TIMP1 (gene 7076); “inactive” in experiment [14]; “inactive” in [15]; “inactive” in [17]; “inactive” in experiment [18]. Further, in experiment [19], the result was inactive.
